Test [1] has as its system Epidermal growth factor receptor (Homo sapiens), P00533 [T790M]. The note with it: at 1 µM.
Test [2] concerns Epidermal growth factor receptor (Homo sapiens), P00533 [L858R,T790M]. The conditions noted are these: at 0.1 µM.
Test [3] has the same test system. The note with it: at 1 µM.
Test [4] concerns the target Ephrin type-A receptor 2 (Homo sapiens) (UniProt P29317). The note with it: at 0.1 µM.
Test [5] has the same target. The note with it: at 1 µM.
Test [6] addresses T1, Ephrin type-A receptor 3 (Homo sapiens) (UniProt P29320).
T1 sequence (whole entry): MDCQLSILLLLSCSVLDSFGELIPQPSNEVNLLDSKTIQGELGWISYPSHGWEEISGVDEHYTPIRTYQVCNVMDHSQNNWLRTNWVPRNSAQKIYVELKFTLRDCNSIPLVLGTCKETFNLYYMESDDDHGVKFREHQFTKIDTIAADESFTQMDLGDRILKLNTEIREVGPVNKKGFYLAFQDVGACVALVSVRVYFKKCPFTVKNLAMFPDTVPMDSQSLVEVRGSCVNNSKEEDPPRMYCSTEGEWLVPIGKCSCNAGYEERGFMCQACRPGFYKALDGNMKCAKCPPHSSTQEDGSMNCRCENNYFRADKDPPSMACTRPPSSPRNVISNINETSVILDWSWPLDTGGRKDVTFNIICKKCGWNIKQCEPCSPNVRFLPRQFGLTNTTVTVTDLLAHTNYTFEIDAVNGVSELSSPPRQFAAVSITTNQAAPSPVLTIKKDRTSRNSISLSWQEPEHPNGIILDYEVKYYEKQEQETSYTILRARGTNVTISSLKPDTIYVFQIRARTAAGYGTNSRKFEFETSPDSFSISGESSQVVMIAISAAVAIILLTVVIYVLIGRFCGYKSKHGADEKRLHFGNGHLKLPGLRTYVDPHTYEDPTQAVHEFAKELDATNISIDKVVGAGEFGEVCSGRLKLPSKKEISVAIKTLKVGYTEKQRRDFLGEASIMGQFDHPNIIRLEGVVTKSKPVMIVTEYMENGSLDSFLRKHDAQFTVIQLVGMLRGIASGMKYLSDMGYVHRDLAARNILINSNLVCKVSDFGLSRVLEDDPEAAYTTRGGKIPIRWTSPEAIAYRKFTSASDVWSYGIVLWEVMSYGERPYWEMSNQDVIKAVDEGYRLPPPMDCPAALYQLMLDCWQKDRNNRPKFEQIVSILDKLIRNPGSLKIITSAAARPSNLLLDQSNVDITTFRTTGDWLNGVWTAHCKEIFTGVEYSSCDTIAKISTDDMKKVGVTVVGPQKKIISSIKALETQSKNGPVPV
The conditions noted are these: at 0.1 µM.

For test [7], the target named is T1, Ephrin type-A receptor 3 (Homo sapiens). The conditions noted are these: at 1 µM.
Test [8] concerns the target Ephrin type-A receptor 4 (Homo sapiens) (UniProt P54764). The conditions noted are these: at 0.1 µM.
Test [9] shares this target. The note with it: at 1 µM.
In test [10] the target is T2, Ephrin type-B receptor 2 (Homo sapiens) (UniProt P29323).
T2 sequence (whole entry): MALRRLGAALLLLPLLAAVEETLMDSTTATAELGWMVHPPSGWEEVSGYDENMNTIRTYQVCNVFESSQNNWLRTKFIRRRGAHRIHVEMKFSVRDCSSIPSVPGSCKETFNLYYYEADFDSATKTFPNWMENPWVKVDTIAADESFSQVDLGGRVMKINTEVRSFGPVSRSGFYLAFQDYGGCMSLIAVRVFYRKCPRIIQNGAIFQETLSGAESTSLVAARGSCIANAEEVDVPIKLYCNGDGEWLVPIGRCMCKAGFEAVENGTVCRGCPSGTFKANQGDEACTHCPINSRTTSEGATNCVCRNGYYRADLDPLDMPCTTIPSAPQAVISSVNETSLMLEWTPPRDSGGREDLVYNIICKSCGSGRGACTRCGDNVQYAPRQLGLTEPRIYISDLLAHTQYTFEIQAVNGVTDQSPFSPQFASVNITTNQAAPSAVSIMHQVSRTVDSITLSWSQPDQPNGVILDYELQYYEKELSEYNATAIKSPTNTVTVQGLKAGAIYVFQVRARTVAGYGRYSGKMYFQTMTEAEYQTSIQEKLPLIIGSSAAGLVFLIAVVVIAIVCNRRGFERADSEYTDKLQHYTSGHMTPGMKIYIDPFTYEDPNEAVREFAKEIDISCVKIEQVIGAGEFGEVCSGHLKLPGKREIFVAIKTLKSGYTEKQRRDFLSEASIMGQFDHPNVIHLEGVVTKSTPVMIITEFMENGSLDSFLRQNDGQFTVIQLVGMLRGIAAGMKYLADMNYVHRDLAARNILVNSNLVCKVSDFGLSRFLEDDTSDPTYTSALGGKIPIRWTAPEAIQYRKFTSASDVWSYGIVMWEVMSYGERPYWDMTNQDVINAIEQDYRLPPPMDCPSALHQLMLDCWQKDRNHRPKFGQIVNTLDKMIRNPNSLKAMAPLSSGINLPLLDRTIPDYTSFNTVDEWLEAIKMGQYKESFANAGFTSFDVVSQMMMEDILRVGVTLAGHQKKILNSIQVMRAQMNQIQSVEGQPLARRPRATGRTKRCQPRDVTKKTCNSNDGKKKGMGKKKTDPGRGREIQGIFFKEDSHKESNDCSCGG
The note with it: at 0.1 µM.

The target of test [11] is T2, Ephrin type-B receptor 2 (Homo sapiens). The conditions noted are these: at 1 µM.
Test [12] addresses T3, Ephrin type-B receptor 3 (Homo sapiens) (UniProt P54753).
T3 sequence (whole entry): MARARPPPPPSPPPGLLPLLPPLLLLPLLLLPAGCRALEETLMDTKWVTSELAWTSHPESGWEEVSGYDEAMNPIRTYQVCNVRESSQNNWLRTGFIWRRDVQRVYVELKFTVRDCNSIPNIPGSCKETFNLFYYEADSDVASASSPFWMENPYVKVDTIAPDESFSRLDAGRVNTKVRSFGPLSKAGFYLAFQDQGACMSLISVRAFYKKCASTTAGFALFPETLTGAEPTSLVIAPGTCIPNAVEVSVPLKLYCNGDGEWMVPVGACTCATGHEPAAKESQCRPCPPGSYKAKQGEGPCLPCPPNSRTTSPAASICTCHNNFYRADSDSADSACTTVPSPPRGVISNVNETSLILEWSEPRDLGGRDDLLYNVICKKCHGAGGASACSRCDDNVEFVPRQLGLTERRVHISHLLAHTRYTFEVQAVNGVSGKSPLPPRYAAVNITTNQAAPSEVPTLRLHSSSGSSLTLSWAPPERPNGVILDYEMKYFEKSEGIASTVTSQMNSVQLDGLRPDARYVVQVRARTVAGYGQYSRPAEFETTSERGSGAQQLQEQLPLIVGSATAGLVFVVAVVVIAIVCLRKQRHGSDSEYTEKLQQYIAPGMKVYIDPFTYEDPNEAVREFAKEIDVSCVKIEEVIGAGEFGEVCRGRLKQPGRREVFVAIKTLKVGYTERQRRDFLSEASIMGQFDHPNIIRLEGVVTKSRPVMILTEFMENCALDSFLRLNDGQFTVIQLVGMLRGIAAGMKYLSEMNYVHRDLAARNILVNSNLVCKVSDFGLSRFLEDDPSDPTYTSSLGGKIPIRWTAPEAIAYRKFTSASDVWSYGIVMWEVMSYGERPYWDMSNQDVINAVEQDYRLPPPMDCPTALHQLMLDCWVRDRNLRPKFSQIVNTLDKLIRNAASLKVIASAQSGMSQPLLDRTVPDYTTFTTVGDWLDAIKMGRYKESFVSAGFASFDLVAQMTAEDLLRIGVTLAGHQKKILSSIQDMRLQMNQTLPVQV
The note with it: at 0.1 µM.

The target of test [13] is T3, Ephrin type-B receptor 3 (Homo sapiens). The conditions noted are these: at 1 µM.
Test [14] has as its target T4, Ephrin type-B receptor 4 (Homo sapiens) (UniProt P54760).
T4 sequence (whole entry): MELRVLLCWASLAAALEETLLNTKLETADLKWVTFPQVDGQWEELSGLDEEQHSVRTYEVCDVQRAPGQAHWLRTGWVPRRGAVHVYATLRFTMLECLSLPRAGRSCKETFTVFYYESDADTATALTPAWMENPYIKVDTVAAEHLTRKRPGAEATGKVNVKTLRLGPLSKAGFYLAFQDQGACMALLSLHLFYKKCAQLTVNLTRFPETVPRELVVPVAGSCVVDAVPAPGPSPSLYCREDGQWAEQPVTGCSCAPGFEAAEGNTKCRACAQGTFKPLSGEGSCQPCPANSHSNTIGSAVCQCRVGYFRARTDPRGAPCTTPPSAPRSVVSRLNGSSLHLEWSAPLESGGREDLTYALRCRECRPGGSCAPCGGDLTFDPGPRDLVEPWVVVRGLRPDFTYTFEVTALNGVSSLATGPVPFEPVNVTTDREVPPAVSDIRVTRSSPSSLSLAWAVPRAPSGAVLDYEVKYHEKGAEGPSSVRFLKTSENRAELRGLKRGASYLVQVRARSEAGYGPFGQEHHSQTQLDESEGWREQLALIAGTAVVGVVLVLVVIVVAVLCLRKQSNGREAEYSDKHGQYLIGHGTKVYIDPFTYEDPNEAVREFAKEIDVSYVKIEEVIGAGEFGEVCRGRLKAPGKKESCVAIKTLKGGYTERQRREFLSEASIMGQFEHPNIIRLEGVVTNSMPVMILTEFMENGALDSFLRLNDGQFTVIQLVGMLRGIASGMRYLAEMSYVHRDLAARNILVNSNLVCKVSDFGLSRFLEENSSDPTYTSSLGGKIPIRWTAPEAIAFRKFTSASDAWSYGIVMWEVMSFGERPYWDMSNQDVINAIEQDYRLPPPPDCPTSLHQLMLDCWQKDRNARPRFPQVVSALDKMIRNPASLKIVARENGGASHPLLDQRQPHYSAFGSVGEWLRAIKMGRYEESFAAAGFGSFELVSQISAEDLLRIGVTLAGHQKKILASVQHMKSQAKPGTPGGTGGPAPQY
The note with it: at 0.1 µM.

Test [15] concerns the target T4, Ephrin type-B receptor 4 (Homo sapiens). The conditions noted are these: at 1 µM.
Test [16] addresses Receptor tyrosine-protein kinase erbB-2 (Homo sapiens) (UniProt P04626). The note with it: at 0.1 µM.
The target is the same in test [17]. The conditions noted are these: at 1 µM.
The target of test [18] is Receptor tyrosine-protein kinase erbB-4 (Homo sapiens) (UniProt Q15303). The note with it: at 0.1 µM.
Chain of Receptor tyrosine-protein kinase erbB-4 (Homo sapiens) (Q15303 whole entry): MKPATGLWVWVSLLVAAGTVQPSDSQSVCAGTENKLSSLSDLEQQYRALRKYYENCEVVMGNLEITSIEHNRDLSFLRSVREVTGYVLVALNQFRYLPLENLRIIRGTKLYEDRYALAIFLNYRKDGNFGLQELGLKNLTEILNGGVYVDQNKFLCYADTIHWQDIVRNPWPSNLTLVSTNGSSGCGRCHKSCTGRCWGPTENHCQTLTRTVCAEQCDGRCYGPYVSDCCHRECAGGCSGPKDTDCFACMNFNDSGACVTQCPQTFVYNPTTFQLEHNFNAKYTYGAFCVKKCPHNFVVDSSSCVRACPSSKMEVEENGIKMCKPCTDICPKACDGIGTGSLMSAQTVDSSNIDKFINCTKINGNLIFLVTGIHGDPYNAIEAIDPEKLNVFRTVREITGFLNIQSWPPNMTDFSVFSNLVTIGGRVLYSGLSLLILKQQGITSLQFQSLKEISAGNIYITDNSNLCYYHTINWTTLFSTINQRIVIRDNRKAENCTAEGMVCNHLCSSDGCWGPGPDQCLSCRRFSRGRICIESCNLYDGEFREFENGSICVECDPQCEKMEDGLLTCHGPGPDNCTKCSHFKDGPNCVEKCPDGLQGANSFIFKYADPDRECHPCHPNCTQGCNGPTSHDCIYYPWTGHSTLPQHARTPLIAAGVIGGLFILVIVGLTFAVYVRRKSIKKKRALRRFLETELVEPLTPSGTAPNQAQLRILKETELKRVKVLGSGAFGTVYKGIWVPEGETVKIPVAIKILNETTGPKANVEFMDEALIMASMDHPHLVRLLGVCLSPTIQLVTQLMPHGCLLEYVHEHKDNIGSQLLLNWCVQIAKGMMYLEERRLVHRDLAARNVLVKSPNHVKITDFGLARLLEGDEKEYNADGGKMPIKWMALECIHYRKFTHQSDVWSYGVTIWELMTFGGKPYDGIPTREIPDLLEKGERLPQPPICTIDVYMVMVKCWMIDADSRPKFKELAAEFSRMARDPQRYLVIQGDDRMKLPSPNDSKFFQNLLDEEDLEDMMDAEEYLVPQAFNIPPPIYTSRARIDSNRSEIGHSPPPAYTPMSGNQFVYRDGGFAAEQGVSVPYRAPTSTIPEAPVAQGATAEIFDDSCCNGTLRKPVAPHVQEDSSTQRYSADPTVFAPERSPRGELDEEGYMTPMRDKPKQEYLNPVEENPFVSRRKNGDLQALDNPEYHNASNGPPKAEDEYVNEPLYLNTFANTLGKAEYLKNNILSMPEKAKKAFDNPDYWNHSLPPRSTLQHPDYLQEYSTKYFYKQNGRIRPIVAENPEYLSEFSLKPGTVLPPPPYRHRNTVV
Test [19] shares this target. The note with it: at 1 µM.
Test [20] concerns the target Tyrosine-protein kinase Fer (Homo sapiens) (UniProt P16591). The conditions noted are these: at 0.1 µM.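 Further: reported figures are averaged percent inhibition of FER.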

Chain of Ephrin type-A receptor 4 (Homo sapiens) (P54764 whole entry): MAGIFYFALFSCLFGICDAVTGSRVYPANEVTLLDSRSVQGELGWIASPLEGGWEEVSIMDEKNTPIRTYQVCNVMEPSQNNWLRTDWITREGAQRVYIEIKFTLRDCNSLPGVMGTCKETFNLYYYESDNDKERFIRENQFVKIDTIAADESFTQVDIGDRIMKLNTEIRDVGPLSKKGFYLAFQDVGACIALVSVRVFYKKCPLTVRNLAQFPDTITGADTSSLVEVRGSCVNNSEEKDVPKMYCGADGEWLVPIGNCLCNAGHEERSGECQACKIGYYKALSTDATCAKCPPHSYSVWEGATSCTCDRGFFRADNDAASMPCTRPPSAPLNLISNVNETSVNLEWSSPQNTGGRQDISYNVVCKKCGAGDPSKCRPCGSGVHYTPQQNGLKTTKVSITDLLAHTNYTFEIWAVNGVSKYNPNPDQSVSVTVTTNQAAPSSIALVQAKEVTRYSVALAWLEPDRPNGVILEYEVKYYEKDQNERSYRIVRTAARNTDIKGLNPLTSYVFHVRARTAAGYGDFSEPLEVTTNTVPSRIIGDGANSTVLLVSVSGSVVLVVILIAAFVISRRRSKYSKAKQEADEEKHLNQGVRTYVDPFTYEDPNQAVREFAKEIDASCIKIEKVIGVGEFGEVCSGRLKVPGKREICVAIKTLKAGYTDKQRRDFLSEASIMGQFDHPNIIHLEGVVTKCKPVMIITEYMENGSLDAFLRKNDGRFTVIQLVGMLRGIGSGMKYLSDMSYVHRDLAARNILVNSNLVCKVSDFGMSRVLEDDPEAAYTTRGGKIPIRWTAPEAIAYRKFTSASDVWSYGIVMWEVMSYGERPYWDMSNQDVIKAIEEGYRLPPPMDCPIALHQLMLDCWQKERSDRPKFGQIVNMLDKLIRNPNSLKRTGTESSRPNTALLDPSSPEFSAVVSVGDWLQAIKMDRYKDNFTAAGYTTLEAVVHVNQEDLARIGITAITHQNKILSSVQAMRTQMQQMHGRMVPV
Chain of Epidermal growth factor receptor (Homo sapiens), P00533 [L858R,T790M] (P00533 whole entry T790M/L858R, looked up): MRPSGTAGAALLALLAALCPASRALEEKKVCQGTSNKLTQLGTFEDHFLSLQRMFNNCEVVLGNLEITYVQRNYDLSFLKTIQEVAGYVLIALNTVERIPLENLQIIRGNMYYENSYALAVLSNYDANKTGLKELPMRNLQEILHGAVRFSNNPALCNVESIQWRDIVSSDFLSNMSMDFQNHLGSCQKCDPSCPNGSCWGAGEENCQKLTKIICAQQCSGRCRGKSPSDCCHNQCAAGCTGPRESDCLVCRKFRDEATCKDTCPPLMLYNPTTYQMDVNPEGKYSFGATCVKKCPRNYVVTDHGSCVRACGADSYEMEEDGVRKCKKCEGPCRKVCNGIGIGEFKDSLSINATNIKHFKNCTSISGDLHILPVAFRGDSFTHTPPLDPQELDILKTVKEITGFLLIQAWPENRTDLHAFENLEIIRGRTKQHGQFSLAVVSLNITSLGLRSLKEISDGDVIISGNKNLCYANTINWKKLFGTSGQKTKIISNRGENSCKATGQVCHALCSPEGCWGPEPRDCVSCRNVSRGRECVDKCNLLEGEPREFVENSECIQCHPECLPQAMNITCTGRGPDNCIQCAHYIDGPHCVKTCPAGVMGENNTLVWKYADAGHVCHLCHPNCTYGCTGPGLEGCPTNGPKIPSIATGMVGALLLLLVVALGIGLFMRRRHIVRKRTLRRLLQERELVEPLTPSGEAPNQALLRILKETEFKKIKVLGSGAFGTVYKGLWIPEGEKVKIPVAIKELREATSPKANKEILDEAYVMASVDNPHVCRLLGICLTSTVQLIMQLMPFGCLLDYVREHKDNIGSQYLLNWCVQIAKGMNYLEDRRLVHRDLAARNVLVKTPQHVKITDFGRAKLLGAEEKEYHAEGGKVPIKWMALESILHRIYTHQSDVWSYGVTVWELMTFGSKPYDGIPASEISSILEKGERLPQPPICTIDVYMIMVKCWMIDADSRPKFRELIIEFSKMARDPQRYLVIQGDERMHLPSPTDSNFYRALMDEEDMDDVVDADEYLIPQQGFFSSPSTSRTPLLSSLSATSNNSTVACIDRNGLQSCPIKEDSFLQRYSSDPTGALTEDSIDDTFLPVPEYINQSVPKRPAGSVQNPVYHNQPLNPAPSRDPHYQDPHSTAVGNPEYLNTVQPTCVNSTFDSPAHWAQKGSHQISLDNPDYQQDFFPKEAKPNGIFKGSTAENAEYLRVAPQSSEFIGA
Chain of Receptor tyrosine-protein kinase erbB-2 (Homo sapiens) (P04626 whole entry): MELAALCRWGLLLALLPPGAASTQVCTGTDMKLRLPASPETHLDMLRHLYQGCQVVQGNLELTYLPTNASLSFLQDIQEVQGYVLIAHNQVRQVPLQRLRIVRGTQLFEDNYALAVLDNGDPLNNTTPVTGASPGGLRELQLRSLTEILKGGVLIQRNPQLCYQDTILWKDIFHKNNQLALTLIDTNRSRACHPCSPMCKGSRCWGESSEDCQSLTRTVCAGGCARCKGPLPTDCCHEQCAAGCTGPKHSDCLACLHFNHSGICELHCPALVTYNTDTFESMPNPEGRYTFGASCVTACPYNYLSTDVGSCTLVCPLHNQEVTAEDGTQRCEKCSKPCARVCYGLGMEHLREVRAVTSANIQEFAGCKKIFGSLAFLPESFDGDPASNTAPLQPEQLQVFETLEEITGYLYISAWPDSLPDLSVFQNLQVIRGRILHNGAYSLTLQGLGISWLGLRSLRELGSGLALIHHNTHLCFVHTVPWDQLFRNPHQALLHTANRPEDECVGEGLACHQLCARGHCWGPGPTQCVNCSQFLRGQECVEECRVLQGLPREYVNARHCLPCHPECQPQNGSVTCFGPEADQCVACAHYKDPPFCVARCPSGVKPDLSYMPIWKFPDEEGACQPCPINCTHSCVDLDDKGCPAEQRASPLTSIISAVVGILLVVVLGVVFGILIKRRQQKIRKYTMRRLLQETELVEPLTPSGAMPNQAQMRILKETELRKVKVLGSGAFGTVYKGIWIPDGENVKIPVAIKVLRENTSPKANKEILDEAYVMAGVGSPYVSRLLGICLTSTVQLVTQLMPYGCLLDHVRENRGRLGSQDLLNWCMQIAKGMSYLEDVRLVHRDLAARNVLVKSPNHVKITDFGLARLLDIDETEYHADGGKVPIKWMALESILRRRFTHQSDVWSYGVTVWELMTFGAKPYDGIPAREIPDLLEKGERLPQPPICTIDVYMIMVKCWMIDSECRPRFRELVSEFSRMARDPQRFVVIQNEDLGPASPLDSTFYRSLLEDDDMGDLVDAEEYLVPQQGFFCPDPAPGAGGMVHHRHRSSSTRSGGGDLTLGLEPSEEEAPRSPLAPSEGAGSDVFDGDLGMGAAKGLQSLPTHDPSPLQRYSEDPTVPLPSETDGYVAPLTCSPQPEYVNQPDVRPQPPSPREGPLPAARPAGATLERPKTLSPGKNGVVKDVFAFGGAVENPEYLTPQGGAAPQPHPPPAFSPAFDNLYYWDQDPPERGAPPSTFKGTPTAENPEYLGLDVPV

With `COc1ccc(-c2oc3ncnc(N)c3c2-c2ccc(NC(=O)Nc3cc(C(F)(F)F)ccc3F)cc2)cc1`, the inhibition in test [1] is 3.03%; in test [2], -0.45%; in test [3], 7.47%; in test [4] it was 87.9%; in test [5] it was 95.7%; in test [6] it was 82.1%. Further, the inhibition was 87.1% in [7]; 87.3% in test [8]; 87.6% in test [9]; 85.7% in test [10]; 89.9% in [11]; 92.7% in [12]. For the same molecule, the inhibition in test [13] is 99.7%; in test [14], 83.7%; in [15], 96.6%; in [16], 4.07%; in test [17] it was 8.56%; in test [18], 12.8%. The inhibition in [19] came to 14.6%; in test [20] it was 8.1%.
As for `CS(=O)(=O)CCNCc1ccc(-c2ccc3ncnc(Nc4ccc(OCc5ccccc5)c(C(F)(F)F)c4)c3c2)o1`, the inhibition in test [1] worked out at 2.12%; in test [2], 3.43%; in [3], 0.97%; in test [4] it was 2.24%; in test [5], 0.59%; in [6] it was 8.45%. The inhibition came to 2.73% in [7]; 6.33% in test [8]; 7.84% in test [9]; 7.71% in [10]; 5.29% in [11]; 2.9% in test [12]. Further, the inhibition in [13] is 3.77%; in test [14] it was 3.21%; in [15] it was 3.55%; in test [16], -0.56%; in test [17] it was 10.4%; in test [18], 9.71%. The inhibition in test [19] turned out to be 33.4%; in test [20], 4.03%.
As for `CNC(=O)c1cccc(C#Cc2cncnc2Nc2ccc(OCc3cccc(F)c3)c(Cl)c2)c1`, the inhibition in test [1] is 4.1%; in test [2], -0.69%; in test [3], 1.65%; in test [4], 2.11%; in test [5] it was -0.11%; in test [6], 1.08%. The inhibition in [7] turned out to be 0.39%; in test [8] it was 5.81%; in [9] it was 6.8%; in [10] it was 3.54%; in [11] it was 6.47%; in [12], 0.65%. The inhibition is 1.29% in test [13]; -1.02% in test [14]; 0.31% in test [15]; -1.06% in [16]; 23.7% in test [17]; 17.6% in test [18]. Moreover, the inhibition is 58.4% in test [19] and 1.71% in test [20].

(Values after ChEMBL document CHEMBL1961873, “Compounds: GSK PKIS; Assays: Nanosyn kinase panel” (2012).)
